GalR3 antagonist = antagonists of human GalR3; HEK293 GalR3-CNG cAMP membrane potential fluorescence; galR3 body fused to GalR1 C-terminus; 360,000 tested, 0.44% active; inhibition, % at 3 µM; O60755;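 active = inhibition above the screen-wide average plus 3 SD, cut at about 13% in these data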;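 note: forskolin and galanin both at EC90 stimulate the cells; cAMP rise reported by CNG channel membrane potential dye signal; 0% = forskolin plus galanin with DMSO and 100% = forskolin alone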
Target sequence (O60755 1-299 limits assumed): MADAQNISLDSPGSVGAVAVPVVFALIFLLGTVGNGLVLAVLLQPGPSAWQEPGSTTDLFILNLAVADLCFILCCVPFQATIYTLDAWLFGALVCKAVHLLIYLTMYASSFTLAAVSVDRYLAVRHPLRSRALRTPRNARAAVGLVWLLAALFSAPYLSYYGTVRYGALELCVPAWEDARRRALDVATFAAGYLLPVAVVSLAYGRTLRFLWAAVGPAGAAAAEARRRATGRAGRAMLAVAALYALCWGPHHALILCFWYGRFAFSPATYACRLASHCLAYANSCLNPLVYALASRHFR
Env fusion inh = HIV envelope-mediated fusion inhibition. 360,000 tested, 1.1% active. AID 651610. inhibition, % at 12.3 µM. HeLa-JRFL Env/CEM21 cell fusion, luciferase;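 active = mean replicate inhibition score of at least 50 and every replicate individually at or above 50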;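 note: 0% = plate neutral controls and 100% = maraviroc near 300 nM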
aDG glyco up = increases alpha dystroglycan glycosylation. Pro5-aDG cells, alpha-DG glycosylation AlphaScreen (IIH6); 0% Pro5, 100% B10-LARGE cell signal. activation, % at 10 µM. 360,000 tested, 0.22% active. AID 624168;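 active = activation of at least 8% versus controls, or a plate z-score of at least 8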;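 note: Pro5 are CHO cells carrying HIG-tagged alpha-DG that lacks glycosylation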
COUP-TFII inh = NR2F2 (human) inhibition, primary screen; inhibition, % at 8.6 µM; P24468; HEK293T NGFI-A luciferase reporter, luminescence; 370,000 tested, 0.7% active; AID 686940;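 active = inhibition above a per-plate cutoff, mean inhibition of test wells between control levels plus 3 SD, cut at about 38% in these data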;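 note: cells cotransfected with COUP-TFII expression vector driving the NGFI-A reporter; 0% = median of COUP-TF2 test wells and 100% = reporter-only cells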
Gli-Sufu antag = antagonists of Gli-Sufu signaling; inhibition, % at 5 µM; Sufu-KO-LIGHT fibroblasts, Gli luciferase reporter luminescence; 340,000 tested, 0.74% active; AID 588413;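 active = inhibition above about 55%, limit read from the data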;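 note: 0% = DMSO-treated cells and 100% = wells with medium but no cells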
* hit, by the source's call; [ ] = dose if it differs, or a comment. An excerpt weighted towards active compounds, which were near 2.1% of everything screened.

Screening CC1CCN(C(=O)c2ncn3c2C(=O)N[C@H](C)C3)CC1 returned GalR3 antagonist -6.6, Env fusion inh 71.9* and COUP-TFII inh 8.9.
`CO[C@@H]1CN(C)C(=O)c2ccc(NC(=O)Nc3cc(F)ccc3F)cc2OC[C@H](C)N(C)C[C@H]1C` gave Env fusion inh 7.4[16.7 µM].
`CCN(CC)c1ccc(/C=N/NC(=O)c2cccc(S(=O)(=O)N3CCOCC3)c2)cc1` gave GalR3 antagonist -4.3, Env fusion inh 21.3, aDG glyco up 0.4, COUP-TFII inh -10.2 and Gli-Sufu antag 2.4.
`CCOC(=O)C1=C[C@@H](C2CCCC2)N(S(=O)(=O)c2ccc([N+](=O)[O-])cc2)[C@H]1c1ccccc1` gave GalR3 antagonist -8.5, Env fusion inh 55.4*, aDG glyco up 0.4 and COUP-TFII inh -1.8.
`CNC(=O)C[C@H]1CC[C@@H]2[C@H](COc3ccc(NS(=O)(=O)c4ccccc4C)cc3C(=O)N2C)O1` gave Env fusion inh 7.7[16.7 µM].
`C[C@@H]1CN([C@@H](C)CO)C(=O)c2cc(C3=CCCCC3)cnc2O[C@@H]1CN(C)Cc1ccc(C(=O)O)cc1` gave Env fusion inh 0.9[16.7 µM].
`C[C@@H]1CCCCO[C@@H](CN(C)S(C)(=O)=O)[C@@H](C)CN([C@H](C)CO)C(=O)c2cc(NC(=O)c3ccccc3)ccc2O1` gave Env fusion inh -5.2[16.7 µM].
Screening CCOC(=O)C1=C(CC)OC(N)=C(C#N)C1c1cccs1 (stereo not given) returned GalR3 antagonist -7.9, aDG glyco up -0.1, COUP-TFII inh 0.4 and Gli-Sufu antag -9.9.
Screening CCOC(=O)c1ccoc1CN1CCN(S(=O)(=O)c2ccc(C)c(C)c2)CC1 returned GalR3 antagonist -4.2, Env fusion inh 3.4, aDG glyco up 0.1, COUP-TFII inh -3.7 and Gli-Sufu antag 8.9.
Screening O=C(C[C@H]1CC[C@@H](NC(=O)c2cccc(F)c2)[C@H](CO)O1)NCc1ccc(Oc2ccccc2)cc1 returned Env fusion inh 68.7*[16.7 µM].
CCc1ccc(N(C(=O)c2snc(C(N)=O)c2N)C(C(=O)NCCC(C)C)c2c[nH]c3ccccc23)cc1 (stereo not given) was read as GalR3 antagonist -4.5, Env fusion inh 118.0*, aDG glyco up -0.5, COUP-TFII inh 3.6 and Gli-Sufu antag 7.2.
O=C(c1cccc(S(=O)(=O)NCc2ccccc2)c1)N1CCN(c2cccc(C(F)(F)F)c2)CC1 was read as GalR3 antagonist -0.9, Env fusion inh 60.7*, aDG glyco up 1.4, COUP-TFII inh -0.5 and Gli-Sufu antag 6.2.
`O=C(c1ccc(Cl)c(Cl)c1)N1CCC(=O)N(C(COCc2cccc(Cl)c2)Cc2ccccc2)CC1` (stereo not given) gave GalR3 antagonist -3.0, Env fusion inh 90.7*, aDG glyco up 2.2, COUP-TFII inh -3.8 and Gli-Sufu antag 13.8.
C[C@@H]1CCCCO[C@@H](CN(C)C(=O)Nc2ccc3c(c2)OCO3)[C@@H](C)CN([C@H](C)CO)C(=O)c2cc(NS(=O)(=O)c3cccs3)ccc2O1 was read as Env fusion inh 4.3[16.7 µM].
For CC(=O)NCCNC(=O)c1ccc(Sc2ccccc2)c([N+](=O)[O-])c1 the results were GalR3 antagonist -2.6, Env fusion inh -3.1, aDG glyco up -0.2, COUP-TFII inh 27.4 and Gli-Sufu antag -10.2.
Screening C[C@@H]1CN([C@H](C)CO)C(=O)c2cc(NC(=O)CCCN(C)C)ccc2O[C@@H]1CN(C)S(=O)(=O)c1ccccc1 returned Env fusion inh 5.4[16.7 µM].
CC(C)(C)[C@@H]1CCC(=O)N(CC[C@H](Sc2ccc(Br)cc2)c2ccccc2)CC1 was read as GalR3 antagonist -10.7, Env fusion inh 67.0*, aDG glyco up 0.4, COUP-TFII inh -7.5 and Gli-Sufu antag 6.5.
`CC(=O)c1c(C)[nH]c(C(=O)CSc2nnc(C3CCCCC3)n2N)c1C` gave GalR3 antagonist -7.3, Env fusion inh 63.5*, aDG glyco up 0.1, COUP-TFII inh 30.9 and Gli-Sufu antag 5.2.
For CCc1nc2ccccc2c(C(=O)Oc2cccc3cccnc23)c1C the results were GalR3 antagonist -2.9, Env fusion inh 79.6*, aDG glyco up 0.1, COUP-TFII inh -4.2 and Gli-Sufu antag -9.9.
O=C(CNS(=O)(=O)c1ccccc1Br)OCC(=O)N1CCc2ccccc21 was read as GalR3 antagonist 2.5, Env fusion inh -196.2, aDG glyco up -0.3, COUP-TFII inh -5.7 and Gli-Sufu antag 4.8.
C[C@H](CO)N1C[C@H](C)[C@H](CN(C)S(=O)(=O)c2ccc(F)cc2)Oc2ccc(NC(=O)CCC(F)(F)F)cc2CC1=O was read as Env fusion inh 19.0[16.7 µM].
Screening CCN1C(=O)[C@H]2[C@H]3CN=C(SCc4ccc(Cl)cc4)N3[C@@](CC)(C(=O)OC)[C@H]2C1=O returned GalR3 antagonist -3.5, Env fusion inh 69.5*, aDG glyco up -0.1, COUP-TFII inh 14.8 and Gli-Sufu antag 5.1.
CC1CC(NS(=O)(=O)c2cc3c4c(c2)CCN4C(=O)CC3)CC(C)(C)C1 (stereo not given) was read as GalR3 antagonist -3.9, Env fusion inh 60.8*, aDG glyco up 0.1, COUP-TFII inh 1.1 and Gli-Sufu antag -1.8.
Cc1ccc(NC(=O)C(=O)NCC2CCCN2S(=O)(=O)c2cccs2)cc1C (stereo not given) was read as GalR3 antagonist -3.6, Env fusion inh 24.6, aDG glyco up 0.0, COUP-TFII inh 28.6 and Gli-Sufu antag -0.9.
Screening CO[C@@H]1CN(C)C(=O)c2ccc(NS(=O)(=O)c3ccc(Oc4ccccc4)cc3)cc2OC[C@@H](C)NC[C@@H]1C returned Env fusion inh 55.9*[16.7 µM].
For CC(C)CC#Cc1ccc2c(c1)O[C@@H](CN(C)S(=O)(=O)c1cccc(F)c1)[C@@H](C)CN([C@@H](C)CO)S2(=O)=O the results were Env fusion inh 77.5*[16.7 µM].
For CC(C)(C)N1C(=O)[C@H]2[C@@H](c3ccc(Br)cc3)N3C(=O)N(c4cccc(F)c4)C(=O)[C@@]3(Cc3ccccc3)[C@H]2C1=O the results were GalR3 antagonist -2.7, Env fusion inh inconclusive, aDG glyco up 1.0, COUP-TFII inh 4.5 and Gli-Sufu antag -2.7.
For Cc1cccc(C)c1NC(=O)CN(C)C(=O)c1cccc(S(=O)(=O)N2CCN(c3ccccc3)CC2)c1 the results were GalR3 antagonist -1.3, Env fusion inh -14.1, aDG glyco up 0.3, COUP-TFII inh 22.8 and Gli-Sufu antag 13.2.
CCCC#Cc1ccc2c(c1)O[C@@H](CN(C)S(=O)(=O)c1cccc(F)c1)[C@@H](C)CN([C@H](C)CO)S2(=O)=O was read as Env fusion inh 63.6*[16.7 µM].
Screening COc1ccc(NC(=O)Nc2ccc3c(c2)[C@@H]2C[C@@H](CC(=O)NC4CCCC4)O[C@@H](CO)[C@@H]2O3)cc1 returned Env fusion inh -0.7[16.7 µM].
C[C@@]12C(=O)N(Cc3ccc(F)cc3)CC(=O)N1[C@H]1c3cc(Cl)ccc3OC[C@@H]1[C@@H]2c1ccccc1 was read as GalR3 antagonist -0.8, Env fusion inh 77.3*, aDG glyco up 0.3, COUP-TFII inh -10.2 and Gli-Sufu antag 0.4.
For CCC1(c2ccccc2)NC(=O)N(CC(=O)Nc2cc(S(=O)(=O)N3CCCCCC3)ccc2OC)C1=O (stereo not given) the results were GalR3 antagonist -5.8, Env fusion inh 11.6, aDG glyco up -0.5, COUP-TFII inh 8.4 and Gli-Sufu antag 4.6.

Compound activity as filed in PubChem.
